Laboratory results: PubChem BioAssay
The source made the active and inactive calls.

Molecular target: Torsin-1A-interacting protein 2 (Homo sapiens) (UniProt Q8NFQ8)
Sequence (Q8NFQ8 whole entry, looked up): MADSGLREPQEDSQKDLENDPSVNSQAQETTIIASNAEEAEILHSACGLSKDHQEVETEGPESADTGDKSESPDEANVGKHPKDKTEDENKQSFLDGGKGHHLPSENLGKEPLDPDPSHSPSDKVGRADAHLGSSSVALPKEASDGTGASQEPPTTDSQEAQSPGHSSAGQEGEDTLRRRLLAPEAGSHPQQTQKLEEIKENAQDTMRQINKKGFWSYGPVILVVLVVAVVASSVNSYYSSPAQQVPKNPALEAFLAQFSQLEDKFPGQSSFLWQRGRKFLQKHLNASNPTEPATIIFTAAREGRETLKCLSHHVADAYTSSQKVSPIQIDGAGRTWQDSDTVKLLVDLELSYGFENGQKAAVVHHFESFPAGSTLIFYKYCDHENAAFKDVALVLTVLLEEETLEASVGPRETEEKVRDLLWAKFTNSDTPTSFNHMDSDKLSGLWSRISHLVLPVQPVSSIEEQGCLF
Test: LULL1 binders on small-molecule microarray, primary screen, cell lysate, human LULL1 lysate, 635/667 nm fluorescence (AID 1092);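 note: probe is lysate of COS7 cells overexpressing human LULL1; score merges per-feature 667 nm fluorescence with signal-to-noise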
Conditions: hLULL1 lysate binding, 635 nm fluorescence, higher = more signal
`C=CCC(OC(C)=O)[C@@H]1[C@@H](N(Cc2ccc(-c3ccccc3)cc2)C(=O)c2cccc3ccccc23)c2cc(OCCCO)ccc2N1C(=O)c1ccc2ccccc2n1` (some centres undefined) gave a composite z-score of 0.53. Work on `C=CCC(OC(C)=O)[C@@H]1[C@@H](N(Cc2cccc3ccccc23)C(=O)Cc2ccc(F)cc2)c2cc(OCCCO)ccc2N1C(=O)Cc1ccc(OC)cc1` (some centres undefined) yielded a composite z-score of -0.0743. For `O=C1O[C@H](c2ccccc2)[C@H](c2ccccc2)N2[C@H]1[C@@H](C(=O)N1CCN(c3ncccn3)CC1)[C@]1(C(=O)Nc3ccc(C#CCCO)cc31)[C@H]2c1ccccc1OCCO`, the composite z-score was 2.79. Compound `COC(=O)[C@@]1(Cc2ccccc2)[C@H]2c3cc(C(=O)N4CCCC4)n(CCO)c3C[C@H]2CN1C(=O)c1ccccc1` has a composite z-score of 2.92. For `COCCCNC(=O)[C@@]1(Cc2ccccc2I)c2ccccc2C(=O)N(Cc2ccccc2Cl)[C@H]1c1ccc(CO)cc1`, the composite z-score was 2.37.

System: not listed separately
Test: E. coli growth modulation, two-sided OD650, primary screen, E. coli filamentation project, strain DRC41, 24 h (AID 1093);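 note: MC1000 strain lacking acrAB efflux and sulA so SOS filamentation is blocked; test concentration not given here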
Conditions: OD650, 24 h, higher = more signal, called active from +8 up or from −8 down
In the case of `COC(=O)[C@@]1(Cc2ccc(OC)cc2)[C@H]2c3cc(C(=O)N(C)C)n(Cc4cc(C)n(C)n4)c3C[C@H]2CN1C(=O)c1ccccc1`, the z-score is reported as -1.13 (inactive). In the case of `O=C(NCc1ccccc1)[C@]1(Cc2ccccc2)N=C(c2ccc(OCCCO)cc2)O[C@@H]1c1ccccc1`, the z-score is reported as -1.26 (inactive). With `[N-]=[N+]=NCc1ccccc1[C@H]1OC(c2ccc(OCCCO)cc2)=N[C@@]1(Cc1ccccc1N=[N+]=[N-])C(=O)N1CCCCC1` the z-score was 0.203 (inactive). For `COCCOC(=O)N1C(=O)[C@@]2(c3ccccc31)[C@H](c1ccc(OCCO)cc1)N1[C@H](c3ccccc3)[C@H](c3ccccc3)OC(=O)[C@H]1[C@@H]2C(=O)NC[C@H](O)c1ccccc1`, the z-score was -0.0625 (inactive). For `COc1ccc(C(=O)Nc2ccc3c(c2)[C@]2(O[C@@H](CCO)[C@H]([Si](C)(C)c4ccc(OC)cc4)[C@H]2C)C(=O)N3Cc2ccccc2)cc1`, the z-score was 1.11 (inactive). With `CN(C)C(=O)[C@]1(Cc2ccccc2N=[N+]=[N-])N=C(c2ccc(OCCCO)cc2)O[C@@H]1c1ccccc1CN=[N+]=[N-]` the z-score was 0.35 (inactive). In the case of `COCCOC(=O)N1C(=O)[C@@]2(c3cc(C#Cc4ccc(OC)cc4)ccc31)[C@H](C(=O)N1CCc3cc(OC)c(OC)cc3C1)[C@H]1C(=O)O[C@H](c3ccccc3)[C@H](c3ccccc3)N1[C@@H]2c1ccc(O)cc1`, the z-score is reported as 1.12 (inactive). With `COc1ccc(C#Cc2ccc3c(c2)[C@]2(C(=O)N3)[C@H](C(N)=O)[C@H]3C(=O)O[C@H](c4ccccc4)[C@H](c4ccccc4)N3[C@@H]2c2ccc(O)cc2)cc1` the z-score was -0.103 (inactive). For `COc1ccc([Si](C)(C)[C@@H]2[C@@H](CCO)O[C@]3(C(=O)N(Cc4ccccc4)c4ccc(N5C(=O)COc6ccccc65)cc43)[C@H]2C)cc1`, the z-score was 2.61 (inactive). In the case of `CC(C)(C)OC(=O)CC[C@@]1(C(=O)N2CCCCC2)N=C(c2ccc(OCCCO)cc2)O[C@@H]1c1ccccc1CN=[N+]=[N-]`, the z-score is reported as 0.308 (inactive). In the case of `CC(C)C(CO)N1C(=O)[C@@H]2[C@H]3C(=O)OCC=C[C@H]3OC23C=CCN(CCN2CCOCC2)C(=O)[C@@H]13` (some centres undefined), the z-score is reported as -0.455 (inactive). With `CN1C(=O)C2C=CC(C(O)c3cccc4ccccc34)N(NC(=O)OC(C)(C)C)C2C1=O` (centres undefined) the z-score was -0.094 (inactive). For `COCCOC(=O)N1C(=O)[C@@]2(c3cc(C#Cc4ccc(OC)cc4)ccc31)[C@H](C(=O)N1CCc3cc(OC)c(OC)cc3C1)[C@H]1C(=O)O[C@H](c3ccccc3)[C@H](c3ccccc3)N1[C@@H]2c1ccc(OCCO)cc1`, the z-score was 0.816 (inactive). For `CCOC(=O)C1=CC[C@@H](c2ccccc2)N(S(=O)(=O)c2ccc(C)cc2)[C@H]1C=C(C)C`, the z-score was 0.322 (inactive). In the case of `C[N+](C)(C)CCCC[C@@H]1NC(=O)[C@H]2C[C@@H](C(=O)NCCCCCCN)[C@@H](c3cccc(OCCO)c3)N2C1=O`, the z-score is reported as 0.27 (inactive). For `COC(=O)C(CC#Cc1ccc2c(c1)[C@]1(C(=O)N2)[C@H](c2ccc(O)cc2)N2[C@H](c3ccccc3)[C@H](c3ccccc3)OC(=O)[C@H]2[C@@H]1C(N)=O)C(=O)OC`, the z-score was 2.23 (inactive). For `CCOc1cc(C(O)C2C=CC3C(=O)NC(=O)C3N2Nc2ccccn2)ccc1O` (centres undefined), the z-score was -0.977 (inactive). With `C[N+](C)(C)CCCCCCNC(=O)[C@@H]1C[C@@H]2C(=O)NCC(=O)N2[C@@H]1c1cccc(OCCO)c1` the z-score was 1.3 (inactive). In the case of `O=C1c2ccccc2C(=O)C2CC([C@H]3Oc4ccccc4S(=O)(=O)N4CCC[C@@H]34)=CCC12` (some centres undefined), the z-score is reported as 1.47 (inactive).
